High-throughput results deposited in PubChem by several laboratories.
Compounds with a hit are over-represented: about 4.6% of the library has one in this group of screens.
FAS TE block: FAS thioesterase (human) inhibition | P49327 | actives 0.67% (n = 360,000) | AID 602261 | inhibition, % at 15 µM | recombinant FAS-TE, OMFH fluorogenic substrate, fluorescence endpoint;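 active means compounds whose normalised, plate-corrected inhibition of enzyme fluorescence in the single-dose primary screen is 50% or more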;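 further: 0% = DMSO with enzyme and 100% = substrate without enzyme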
NR3A LBD binder: NR3A (human) ligand-binding domain modulation. actives 2.5% (n = 340,000). NR3A LBD differential scanning fluorimetry, Tm shift; 0% = protein alone, 100% = glycine-bound protein. Tm shift relative to glycine control, % at 25 µM;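 active means melting temperature shift of at least 10% of the positive control shift, at one fixed dose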
ADAM17 inh: inhibits human ADAM17; AID 720648; P78536; inhibition, % at 6.95 µM; recombinant ADAM17, EDANS/DABCYL FRET peptide cleavage; actives 0.83% (n = 370,000);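 active means inhibition above the mean of compounds lying between control limits plus 3 SD, set per campaign, cut at about 8.5% in these data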;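 further: 0% = DMSO-only wells as the low control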
ADAM10 inh: inhibits human ADAM10; O14672; recombinant ADAM10, EDANS/DABCYL FRET peptide cleavage, 3 h; inhibition, % at 7 µM; actives 0.62% (n = 370,000);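 active means inhibition above a per-campaign cutoff equal to the mean of compounds falling between control-based bounds plus 3 SD, cut at about 20% in these data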;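 further: 0% = DMSO wells while the 100% control is not disclosed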
Target sequence (O14672 214-748 limits assumed): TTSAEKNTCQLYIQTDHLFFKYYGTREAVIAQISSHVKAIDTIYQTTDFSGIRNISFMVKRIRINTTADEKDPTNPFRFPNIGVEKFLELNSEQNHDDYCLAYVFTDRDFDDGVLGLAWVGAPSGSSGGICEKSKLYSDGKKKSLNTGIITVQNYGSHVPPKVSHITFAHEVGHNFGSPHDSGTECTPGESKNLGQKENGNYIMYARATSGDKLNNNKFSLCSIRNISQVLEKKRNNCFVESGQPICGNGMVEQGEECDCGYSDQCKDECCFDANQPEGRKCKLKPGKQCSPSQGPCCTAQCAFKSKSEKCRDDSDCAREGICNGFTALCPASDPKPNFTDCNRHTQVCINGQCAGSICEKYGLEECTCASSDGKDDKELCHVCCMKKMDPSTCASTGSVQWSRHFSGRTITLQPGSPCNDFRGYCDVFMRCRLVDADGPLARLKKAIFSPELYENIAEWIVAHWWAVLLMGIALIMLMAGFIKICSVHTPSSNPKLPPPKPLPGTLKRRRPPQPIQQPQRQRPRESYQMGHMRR
proKLK7 act: activates the human kallikrein-7 zymogen. P49862. purified proKLK7, EDANS-DABCYL substrate fluorescence; 100% is mature enzyme control, 0% vehicle. activation, % at 7 µM. actives 0.9% (n = 370,000);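 active means activation above the mean of all tested compounds plus 3 SD, computed per campaign excluding outliers beyond control limits, cut at about 13% in these data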
The depositor's hits bear a star; i = inactive; · = no result given.

SMILES	FAS TE block	NR3A LBD binder	ADAM17 inh	ADAM10 inh	proKLK7 act
COC(=O)C1=C(C)N(Cc2ccccc2C(F)(F)F)C(=NCc2ccc3c(c2)OCO3)NC1c1ccc(C(F)(F)F)cc1 (stereo unspecified)	·	·	1	2	0
COc1ccc(C2C=C(C)Nc3ncnn32)cc1 (stereo unspecified)	-1	-2	-58	-155	1
O=[N+]([O-])c1cccc(N/N=C/c2cccc3ccccc23)c1	41	25*	3	1	0
COCCCNC(=O)C[C@H]1C[C@@]2(C(=O)OC)C(=C[C@H](C(C)(C)C)O[C@@H]2C)N(Cc2cccc3ccccc23)C1=O	·	·	4	13	0
CCOC(=O)c1c(-c2ccccc2)csc1NC(=O)/C(C#N)=C/c1ccc(O)c(OC)c1	3	27*	-1	5	-1
CCOC(=O)c1c(NC(=O)CSc2nnc(-c3c[nH]c4ccccc34)n2CCOC)sc2c1CCCCC2	20	-4	-1	5	0
COC(=O)[C@]12C[C@H](CC(=O)NCCCN3CCCC3=O)C(=O)N(CCC3=CCCCC3)C1=C[C@H](COCc1ccccc1)O[C@@H]2C	·	·	2	8	1
CCOC(=O)c1cnc2ccc(OCC)cc2c1NCc1ccccc1OC	25	20*	-5	-20	0
O=C(c1cc2cc(Cl)ccc2o1)N1CCCCCC1	5	0	-1	-8	0
Cc1cc(C(=O)N/N=C/c2c[nH]c3ccccc23)cs1	-7	27*	-2	1	-1
COc1ccc(C(=O)Nc2ccc(S(=O)(=O)N3CCCCC3)cc2)cc1	14	24*	3	-3	0
COc1ccc(/C=C/C(=O)Nc2ccc(S(=O)(=O)N3CCOCC3)cc2)c(OC)c1	13	25*	-179	-136	-1
CS(=O)(=O)N1C[C@]2(c3ccccc3)CC1Cc1ccccc12	·	·	-3	-2	·
COC(=O)Cc1ccc(NC(=S)NCc2cccc(OC)c2)cc1	-4	1	2	-1	0
CCCCNS(=O)(=O)/C=C/c1cc(C)ccc1CNC(=O)OC(C)(C)C	·	·	3	7	1
CCOC(=O)[C@@]12CCCC3=C1N(CCC3)C(=O)[C@H]2CC(=O)N1CCOCC1	·	·	-4	1	0
CC(Oc1ccccc1)c1ccnn1S(C)(=O)=O (stereo unspecified)	-15	0	5	7	0
CC(NC(=O)c1ccccc1Cl)C1CC2CCC1C2 (stereo unspecified)	-2	1	-3	-1	0
Cc1cc(CNC(=O)c2cccc3c2C(=O)c2ccc(-c4ccc(F)cc4OCc4ccccc4)cc2S3(=O)=O)c(C(F)(F)F)o1	29	17*	-3	1	0
CCOC(=O)[C@@]12CCCC3=C1N(CCC3)C(=O)[C@H]2CC(=O)NCc1ccc(OC)c(OC)c1	·	·	0	5	-1
Fc1cccc(-c2c(-c3ccccc3)ncc3cc(F)ccc23)c1	22	1	0	-6	0
COC(=O)CCC1NC(=O)C(Cc2c[nH]c3ccccc23)NC(=O)C2CC(=O)OC(C)C(NC(=O)C(C)NC(=O)C3CCCN3C(=O)C3CCCN3C(=O)C(C)NC(C)=O)C(=O)NC(CC(C)C)C(=O)NC(CCCCNC(=O)CCC(C(=O)NC(Cc3ccc(O)cc3)C(=O)O)NC1=O)C(=O)NC(Cc1c[nH]c3ccccc13)C(=O)N1CCCC1C(=O)NC(CO)C(=O)N2 (stereo unspecified)	·	·	-1	-9	0
CCc1csc(CNC(=O)C2CCC(=O)N(Cc3cccc(F)c3)C2)n1 (stereo unspecified)	-6	13*	-2	-2	0
Cc1noc(C)c1S(=O)(=O)N1CCC(C(=O)NCCc2ccc(S(N)(=O)=O)cc2)CC1	-4	11*	-6	-13	0
Clc1cccc(/C=N/Nc2ncnc3ccccc23)c1	13	14*	-62	-187	1
SMILES	FAS TE block	NR3A LBD binder	ADAM17 inh	ADAM10 inh	proKLK7 act
O=C(CSc1nc(-c2cccs2)cc(C(F)(F)F)n1)Nc1cc(OCC(F)(F)C(F)F)cc([N+](=O)[O-])c1	32	10*	-3	-4	0
CCOc1ccc(/C=N/NC(=O)c2[nH]ncc2Br)c(O)c1	-20	27*	-11	-21	-9
O=C(CSc1nc2ccc([N+](=O)[O-])cc2[nH]1)c1ccc2ccccc2c1	16	23*	4	11	0
O=C(c1ccco1)N1CCN(Cc2nnnn2CCc2ccccc2)CC1	-5	13*	2	5	0
CCCC(O)(CCC)C(=O)NN1CCCCC1	-8	27*	·	·	·
CCOc1ccc(Nc2nc(N)c3ccccc3n2)cc1	1	28*	-3	0	0
CC(OC(=O)c1ccc(NC(=O)CC#N)cc1)C(=O)Nc1nc(-c2ccccc2)cs1 (stereo unspecified)	19	21*	5	11	0
Cc1cc(=O)[nH]c(SCC(=O)Nc2ncc(S(=O)(=O)c3ccc([N+](=O)[O-])cc3)s2)n1	5	-3	0	3	0
CCc1ccc(OCC(=O)NC(NC(=S)Nc2ccccc2)C(Cl)(Cl)Cl)cc1 (stereo unspecified)	-8	23*	-2	5	0
CCC(C)NC(=O)Cn1cnc2sc(C)c(S(=O)(=O)N3CCN(c4ncccn4)CC3)c2c1=O (stereo unspecified)	-1	14*	-1	-5	0
COC(=O)[C@@]12CCCCC3=C1N(CCC3)C(=O)[C@H]2CC(=O)N1CCN(C(=O)c2ccco2)CC1	·	·	-4	-9	0
COc1ccc2cc(-c3ccccc3)ncc2c1	-3	-2	-10	-37	1
Fc1cccc(Nc2ncnc3sc4c(c23)CCC4)c1	0	13*	4	4	0
Nc1ccc(C(=O)N/N=C/c2ccc(N3CCOCC3)s2)cc1	-4	11*	-10	-36	-8
CC(C)(C)N1Cc2nnn(Cc3ccccc3)c2-c2ccccc2S1(=O)=O	·	·	-1	1	0
COC(=O)C1CN(C2CC2)CCS(=O)(=O)N1Cc1cn(Cc2ccc(C)cc2)nn1 (stereo unspecified)	·	·	0	-1	0
Fc1cc(F)c(C2SCCN2C(=S)Nc2cccc(C(F)(F)F)c2)c(F)c1 (stereo unspecified)	41	16*	0	12	0
O=C(c1ccc(N2CCCC2=O)cc1)N1CCOCC1	-3	1	-2	8	0
CCN(CC)S(=O)(=O)c1ccc(Oc2ccccc2)cc1	18	13*	2	6	1
O=S1(=O)N[C@H](Cc2ccccc2)COc2cc(F)ccc21	·	·	0	2	0
C=CCn1c(-c2cccs2)nc2ccccc21	0	2	-53	-131	1
CC(=O)OCc1ccc(C2=CC(=O)CC(C)(C)C2=O)cc1	-4	·	-4	-15	0
